# High-throughput results as filed in PubChem.
# Shown is part of a subset that was picked to be rich in hits.
# Eya2 inh: inhibitors of human Eya2 phosphatase activity. O00167. recombinant Eya2, OMFP fluorescence dephosphorylation (OMFP is methylfluorescein phosphate). Potency, µM (titrated, usually from 76.9 µM), without a hit: top-dose activity, negative = inhibition, usual class: inhibitors. 330,000 compounds, 0.006% hits. AID 488837; note: % is set by controls: 0 for no effect and ±100 for the full control effect
#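 Eya2 protein (added as 0.2 uM solution) was preincubated with compound for 10 min at ambient temperature in 50 mM HEPES pH 7.5, 50 mM NaCl, 5 uM MgCl2, 0.05% BSA, 1 mM DTT. OMFP (added at 50 uM) then reacted 10 min; fluorescence read at 485/525 nm.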
# Integrin act MD: activates integrin-mediated alleviation for muscular dystrophy | alpha7betagal myoblasts, beta-gal FDG fluorescence, 48 h | Potency, µM (titrated, usually from 38.3 µM), for inactives: at the highest dose activation, actives largely listed as activators | 350,000 compounds, 0.064% hits | AID 624291;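 note: 100% = response of the positive control SU9516; nearly all actives have a fitted effect of over 60% in size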
#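 Alpha7betagal+/- myoblasts (passage 13) were plated 16-24 hr, then exposed to compounds (1:260 dilution of DMSO stock) for 48 hours at 37C. After MPER lysis, β-galactosidase reporter activity was read as FDG fluorescence (ex 480/em 540) after 30 minutes.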
# USP2a block: USP2a (human) protease inhibition | USP2 core, Ub-CHOP2 coupled fluorogenic reporter, 485/531 | Potency, µM (doses to about 38.3 µM), without a hit: top-dose activity change, negative = inhibition, actives largely listed as inhibitors | 330,000 compounds, 0.01% hits | AID 463254;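 note: plate controls were DMSO wells for no effect and full inhibition by NEM control for full effect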
# Target sequence (O75604 whole entry, looked up): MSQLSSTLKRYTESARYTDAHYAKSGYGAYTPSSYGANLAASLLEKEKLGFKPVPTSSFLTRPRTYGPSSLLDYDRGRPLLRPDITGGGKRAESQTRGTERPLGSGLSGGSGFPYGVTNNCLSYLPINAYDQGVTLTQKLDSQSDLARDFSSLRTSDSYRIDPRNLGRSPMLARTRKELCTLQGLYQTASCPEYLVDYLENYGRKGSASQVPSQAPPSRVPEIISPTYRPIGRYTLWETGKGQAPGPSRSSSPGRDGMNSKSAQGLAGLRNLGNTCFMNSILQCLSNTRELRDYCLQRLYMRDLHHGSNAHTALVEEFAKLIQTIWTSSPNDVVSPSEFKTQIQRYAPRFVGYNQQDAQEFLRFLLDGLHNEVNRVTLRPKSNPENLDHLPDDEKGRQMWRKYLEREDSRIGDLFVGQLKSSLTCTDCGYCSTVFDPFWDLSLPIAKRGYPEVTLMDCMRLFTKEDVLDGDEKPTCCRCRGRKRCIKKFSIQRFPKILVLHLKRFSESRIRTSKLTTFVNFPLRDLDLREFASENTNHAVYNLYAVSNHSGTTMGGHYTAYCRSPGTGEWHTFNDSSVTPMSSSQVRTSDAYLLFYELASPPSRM
#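 USP2 core (10nM final) preincubated 30min RT with compound in 20mM Tris-HCl pH 8.0, 2mM CaCl2, 2mM beta-mercaptoethanol, 0.05% CHAPS; 25nM Ub-CHOP2 plus 25nM reporter substrate added, fluorescence (Ex485/Em531) read after 60min.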
# MmCpn inh: M. maripaludis TRiC chaperonin inhibition. purified Mm-Cpn ATPase, ADP Transcreener TR-FRET. Potency, µM (series often up to 76.9 µM), for the others: at the top dose activity, negative = inhibition, hits mostly inhibitors. 330,000 compounds, 0.031% hits; note: % is set by controls: 0 for no effect and ±100 for the full control effect; nearly all actives have a fitted effect of over 80% in size
#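 TR-FRET (320 nm excitation; 590 and 665 nm emission) reports ADP made from 10 uM ATP by 25 nM enzyme; compounds were preincubated 10 min, reaction run 30 min, both at 37°C.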
# ClpP mod: qHTS Assay for Activators of ClpP; ATP-dependent Clp protease proteolytic subunit (Bacillus subtilis (strain 168)), P80244; purified B. subtilis ClpP, FRET peptide cleavage, 20 min; Potency, µM (top dose mostly 57.5 µM), for inactives: at the highest dose activity change, negative = active; 340,000 compounds, 1.9% hits; active = well fitted falling curve with a large enough effect; inconclusive = small, poorly fitted or top-dose-only effect; inactive = no such curve, though single readings can be large or run the other way; note: the source files actives as falling curves though it sought activators and does not explain the sign; nearly all actives have a fitted effect of over 65% in size
#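 Buffer: 100 mM Tris/HCl pH8, 100 mM KCl, 0.05% low protease BSA, 2.5% glycerol, 0.01% Tween-20. ClpP 10 microg/mL final; 20 min RT; delta FRET normalized to ADEP and DMSO controls.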
# p53 reactivation: re-activators of mutant p53; H1299 p53-A138V BP100-luciferase reporter, luminescence, 24 h; Potency, µM (top dose mostly 92.2 µM), for the others: at the top dose activity change, positive = activation, actives largely listed as activators; 320,000 compounds, 0.063% hits; note: % of control where 0% means no effect; nearly all actives have a fitted effect of over 45% in size
#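 p53-null H1299 cells stably carrying temperature-sensitive p53-A138V and a BP100-luciferase reporter were pinned with compounds (4-point, 1:5 series) and held 24 hrs at 37 deg C. Luminescence was read 10 min after detection reagent.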
# ClpP inh valid: Bacillus subtilis ClpP inhibition, validated hit; shares compounds with ClpP mod; purified B. subtilis ClpP, FRET-FV substrate cleavage, 20 min; Potency, µM (doses to about 57.5 µM), for inactives: at the top dose activity change, negative = inhibition, usual class: inhibitors; 470 compounds, 40% hits; note: % is set by controls: 0 for no effect and ±100 for the full control effect; nearly all actives have a fitted effect of over 70% in size
# * hit, by the source's call; ? = inconclusive; / = no result shown. Unless noted, calls come from the whole dose curve; as a rule, active = well fitted curve in the direction sought with a large enough effect; inconclusive = small, poorly fitted or top-dose-only effect, or another doubt; inactive = no such curve, though single readings can be large; an effect the other way counts as inactive or inconclusive. Potency is the fitted concentration of half-maximal effect.
SMILES,Eya2 inh,Integrin act MD,USP2a block,MmCpn inh,ClpP mod,p53 reactivation,ClpP inh valid
O=C1Nc2ccc(F)cc2C12Nc1ccccc1-c1nnc(SCc3ccccc3F)nc1O2 (centres undefined),3%,17%,-1%,-2%,40%,13%,10%
C(=Nc1ccc(/C=C/c2ccnc3ccccc23)cc1)c1cccs1,/,/,/,/,-3%,/,/
Cc1ccc(NC(=O)Cn2c(=O)n(Cc3ccc4c(c3)OCO4)c(=O)c3ccccc32)cc1,/,/,/,/,8%,/,/
CC(C)(C)NC(=O)C(c1ccc(-c2ccccc2)cc1)n1c(=O)c(-c2cc3ccccc3[nH]2)nc2ccccc21 (centres undefined),/,/,/,/,63%,/,20%
CSc1ccc(CNC(=O)c2ccccc2NC(=O)c2nsc3ccccc23)cc1,/,/,/,/,-13%,/,/
COc1ccc(-c2cc3nc4n(c(=O)c3s2)CCC4)cc1,-1%,-14%,0%,-2%,106%,18%,1.9µM*
OC1CCN(c2cc(-c3ccccc3)nc3cc(-c4ccc(F)cc4)nn23)CC1,-2%,23%,-2%,0%,/,-4%,/
Cc1cccc(C)c1NC(=O)C(c1ccc(-c2ccccc2)cc1)n1c(=O)c(-c2cc3ccccc3[nH]2)nc2ccccc21 (centres undefined),/,/,/,/,40%,/,11%
COCCN1C(=O)C(=O)/C(=C(/O)c2ccc3c(c2)OCCO3)C1c1ccc(C(=O)OC)cc1 (centres undefined),17%,12%,-1%,-2%,-11%,3%,/
Cc1ccc(Cn2cccc(NC(=O)NC3CCCCC3)c2=O)cc1,-9%,-5%,1%,0%,?,9%,/
CCOc1ccc(CC(=O)Nc2c(C(=O)Nc3ccc(OC)cc3OC)oc3ccccc23)cc1,/,/,/,/,31%,/,19µM*
CCc1nnc(SCC(=O)Nc2cccc(C(F)(F)F)c2)c2cc3oc(C)cc3n12,/,/,/,/,-29%,/,/
O=C(N/N=C/c1cn(-c2cccs2)nc1-c1ccccc1)c1ccccc1Cl,-3%,-32%,-9%,-3%,22µM*,?,/
O=c1oc2ccccc2cc1-c1nnc(-c2cccc(Br)c2)o1,-8%,14%,4%,2%,0.71µM*,10%,?
O=C1Cc2cc(S(=O)(=O)N3CCNCC3)ccc2N1,8%,-10%,1%,-1%,104%,5%,6%
Cc1nnc(NC(=O)c2oc3c(ccc4ccccc43)c2C)s1,17%,1%,3%,-1%,8.9µM*,9%,31µM*
O=S(=O)(c1ccccc1)c1nnn2c1nc(NCc1cccs1)c1sccc12,/,/,/,/,-18%,/,/
N#CC(=C(\N)Sc1ccccc1N)/C(C#N)=C(/N)Sc1ccccc1N,5%,/,/,/,/,/,/
COc1ccc(-n2c(=O)c3c(c4cc(OC)ccc4n3C)n(Cc3cccc(OC)c3)c2=O)cc1,/,/,/,/,2.5µM*,/,22µM*
Nc1ncnc2c1nc(Cl)n2[C@@H]1O[C@H](CO)[C@@H](O)[C@@H]1O,/,/,/,/,-9%,/,/
CCN(CC)CCCNC(=O)c1cn(CCOC)c(=O)c2c1c1ccccc1n2C,-12%,-6%,0%,-1%,10µM*,-2%,22µM*
COc1cccc(-c2nc(-c3ccc(NC(=O)c4cccs4)cc3)no2)c1,9%,-29%,1%,-20%,41%,?,?
Cc1cc(=O)oc2cc(OCC(=O)OCC(=O)NCc3ccc4c(c3)OCO4)ccc12,-2%,-15%,4%,-3%,199%,-4%,-26%
COCCn1c(N)c(C#N)c2nc3ccccc3nc21,0%,-10%,-2%,-3%,-2%,-6%,/
c1ccc2nc(-c3nc4ccccc4o3)ccc2c1,-29%,8%,1%,0%,8.9µM*,8%,22µM*
